Experimental data from PubChem BioAssay AID588342 (National Center for Advancing Translational Sciences (NCATS), 2011).
Among all 360,000 compounds or so, about 25,000 (6.9%) were called active. About 9% were inconclusive and are not listed. For the sample, actives were picked, then their nearest neighbours and some compounds at random. Unmarked numbers belong to inactive results. The call rests on the fitted dose curve; in most records, active means well fitted inhibition curve with a large enough effect; inconclusive means small, poorly fitted or top-dose-only effect; inactive means flat fitted curve, though single readings scatter.

What follows are compounds tested against Luciferin 4-monooxygenase (Photinus pyralis) (UniProt P08659) (assay: qHTS profiling assay for firefly luciferase inhibitor/activator using purifed enzyme and Km concentrations of substrates (counterscreen for miR-21 project)). Conditions: purified FLuc, luminescence inhibition; series mostly up to 57.5 µM; activity change, negative = inhibition: at the top concentration.
Method in brief: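 Purified P. pyralis luciferase (10nM final) with 10uM D-luciferin and 10uM ATP (Km levels) in 50mM Tris acetate pH 7.5, 10mM Mg acetate, 0.01% Tween-20, 0.05% BSA; qHTS 6-point titration, ~60 µM downward; luminescence read.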
Further: nearly all actives have a fitted effect of over 55% in size.
Potency means the concentration at half of the fitted maximal effect.
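Wherever activity change, negative = inhibition is given: plate controls were vehicle for no effect and reference inhibitor for full effect.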

Luciferin 4-monooxygenase (Photinus pyralis), sequence (P08659 whole entry, looked up): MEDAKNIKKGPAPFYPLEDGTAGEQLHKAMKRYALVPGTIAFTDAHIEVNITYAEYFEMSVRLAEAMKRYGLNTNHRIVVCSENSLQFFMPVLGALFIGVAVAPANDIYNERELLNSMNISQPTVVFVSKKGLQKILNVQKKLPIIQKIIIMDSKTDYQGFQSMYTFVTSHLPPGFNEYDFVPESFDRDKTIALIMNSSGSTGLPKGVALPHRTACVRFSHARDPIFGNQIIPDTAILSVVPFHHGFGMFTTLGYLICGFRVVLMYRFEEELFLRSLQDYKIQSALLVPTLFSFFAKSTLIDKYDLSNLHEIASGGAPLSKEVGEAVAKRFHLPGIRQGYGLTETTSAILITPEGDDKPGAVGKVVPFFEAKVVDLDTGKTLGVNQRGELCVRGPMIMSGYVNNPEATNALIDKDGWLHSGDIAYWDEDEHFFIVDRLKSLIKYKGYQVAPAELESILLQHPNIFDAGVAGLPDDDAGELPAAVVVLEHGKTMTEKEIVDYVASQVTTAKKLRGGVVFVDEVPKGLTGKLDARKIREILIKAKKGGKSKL

Row | SMILES | activity change, negative = inhibition [%] | Potency
1 | Cc1ccc2c(Cl)c(C(=O)Nc3nn[nH]n3)sc2c1 |  | 16.9 µM (active)
2 | CC(=O)Oc1ccc2c(c1)C(=O)c1ccccc1C2=O |  | 8.49 µM (active)
3 | O=C(N/N=C/c1cccnc1)c1ccc(NC(=O)c2ccc(F)cc2)cc1 | -5.04 | 
4 | CCOc1ccc2c(c1)C(c1ccc(C)cc1)=NNC(c1ccc(C)cc1)=N2 |  | 23.9 µM (active)
5 | CC(C)c1nc2oc3c(N4CCN(C)CC4)ncnc3c2c2c1CCC2 | 2.2 | 
6 | CC(=O)Nc1ccccc1Sc1ccc2c3c(cccc13)C(=O)N(c1ccc(C)cc1)C2=O | 0.663 | 
7 | Cc1ccc(S(=O)(=O)N(CC(=O)Nc2ccc(Cl)cc2Cl)c2ccccc2C)cc1 | -2.42 | 
8 | COc1cccc(-c2nc(S(=O)(=O)c3ccc(C)cc3)c(NCc3ccccc3)o2)c1 | 3.23 | 
9 | CCc1ccc(S(=O)(=O)Nc2cc3c(C(=O)OCc4ccccc4)c(C)oc3c3ccccc23)cc1 | -0.765 | 
10 | Cc1c(Cl)cnc(NC(=O)COC(=O)c2ccc(S(=O)(=O)NCc3ccco3)cc2)c1Cl | -2.56 | 
11 | COn1c(-c2ccc(Cl)cc2Cl)nc2ncccc21 | -4.94 | 
12 | C/C(=N\OCC(=O)O)c1ccc(Cl)cc1 | -4 | 
13 | O=C(COC(=O)c1cc(=O)[nH]c2ccccc12)NCc1cccc(Cl)c1 | 2.01 | 
14 | COc1cccc(C(=O)n2ccc(-c3cccs3)n2)c1 |  | 3.38 µM (active)
15 | Cc1[nH]n(-c2ccccc2)c(=O)c1CCOC(=O)c1ccc(C(F)(F)F)cc1 |  | 21.3 µM (active)
16 | CCOc1ccc(NS(=O)(=O)c2ccc(Cl)c(C(=O)N(C)Cc3cccnc3)c2)cc1 | 4.21 | 
17 | Cc1ccccc1NC(=O)c1cc2c([nH]c1=O)CC(C)(C)CC2=O | -15.2 | 
18 | CCCOc1ccc(C2c3c(-c4ccccc4O)n[nH]c3C(=O)N2Cc2cccnc2)cc1 (stereo not drawn) | -13.9 | 
19 | CCOc1[nH]n(-c2ccc(Cl)cc2)c(=O)c1C=Nc1ccc(O)cc1 | 3.26 | 
20 | COc1ccc(C(=O)NCC2CCCCC2)cc1S(=O)(=O)N1CCCC1 | -4.76 | 
21 | CC(=O)N1CCCc2cc(S(=O)(=O)N3CCC(C(=O)NCc4ccc(F)cc4)CC3)ccc21 | -4.77 | 
22 | Cc1ccc(-n2ncc3c(N4CCC(C(N)=O)CC4)ncnc32)cc1 |  | 12 µM (active)
23 | Cc1ccc(C)c(NC(=O)COC(=O)CSc2ccccc2)c1 | 6.9 | 
24 | Cc1ccc(OCC(=O)Nc2ccccc2C(=O)NC2CC2)cc1 | 3.57 | 
25 | O=C(Nc1ccccc1)c1cc2ccccc2[nH]1 |  | 9.53 µM (active)
26 | CSCCC(NC(=O)c1ccco1)C(=O)Nc1cc(C)ccn1 (stereo not drawn) |  | 15.1 µM (active)
27 | O=C(O/N=C(/c1ccccc1)c1ccncc1)c1ccccc1[N+](=O)[O-] | -2.68 | 

Row | SMILES | activity change, negative = inhibition [%] | Potency
28 | Cc1c(NC(=O)Nc2ccc(F)c(Cl)c2)c(=O)n(-c2ccccc2)n1C | -0.943 | 
29 | COc1ccc2c(c1OC)C(=O)N(c1ncn[nH]1)C2 | 1.33 | 
30 | COc1ccccc1NC(=O)c1cc(Cl)nnc1Cl | -4.24 | 
31 | C/C(=C\c1ccco1)C1Nc2cccc3cccc(c23)N1 |  | 10.7 µM (active)
32 | CNCC(O)CN1CCN(c2ccccc2OC)CC1 (stereo not drawn) | -0.912 | 
33 | CCOc1ccc(C(=O)CCN2CCOCC2)cc1 | 1.6 | 
34 | COc1ccc2[nH]c3c(c2c1)CCN(C(=O)CCC1CCCC1)C3c1ccc(F)cc1 (stereo not drawn) | -0.437 | 
35 | O=C(N/N=C/c1cccc(O)c1)c1cc2c(ccc3ccccc32)o1 |  | 10.7 µM (active)
36 | Cc1sc(C2C(C#N)=C(N)N(c3cccc(Cl)c3)C3=C2C(=O)CCC3)cc1CN1CCOCC1 (stereo not drawn) | 0.0548 | 
37 | COc1ccc([N+](=O)[O-])cc1NC(=O)c1ccc(N(Cc2ccccc2C)S(C)(=O)=O)cc1 | -1.17 | 
38 | COc1ccccc1NC(=O)c1ccc(N2CC3CC(C2)c2cccc(=O)n2C3)c(NC(=O)c2cccnc2)c1 (stereo not drawn) | 0.549 | 
39 | Cc1cc(C)cc(-n2c(SCC(=O)NCC3CCCO3)nc3c([nH]c4ccccc43)c2=O)c1 (stereo not drawn) | -0.071 | 
40 | O=C(O)Cc1ccc(NC(=O)c2cccs2)cc1 |  | 12 µM (active)
41 | CCOc1ccc(OCC(=O)OC(C)C(=O)NC2CCCCC2C)cc1 (stereo not drawn) | -0.597 | 
42 | N#Cc1ccc(OCC(=O)NC(=O)NC2CCS(=O)(=O)C2)cc1 (stereo not drawn) | -1.14 | 
43 | O=C(NNC(=S)NC1CC2CCC1C2)c1ccc(Cl)cc1 (stereo not drawn) | -11.8 | 
44 | Cc1ccccc1NC(=O)Cc1nc(COC(=O)c2ccc(C(F)(F)F)cc2)cs1 | 3.93 | 
45 | CC(C)[C@H](NC(=O)c1ccc(F)cc1)C(=O)OCC(=O)NC(=O)c1cccn1C | 0.441 | 
46 | COC(=O)c1cc2occc2n1Cc1nc(-c2ccc(C)cc2)oc1C | 4.5 | 
47 | COc1ccc(CCn2cc3c(c2-c2ccc(Br)cc2)c(=O)n(C)c(=O)n3C)cc1OC | -4.89 | 
48 | CCc1nc2onc(C)c2c(=O)n1CC(=O)O | -0.818 | 
49 | COc1ccc(NC(=O)CSc2nccn2Cc2ccc3c(c2)OCO3)cc1 | -10.3 | 
50 | C=CCNc1cnn(-c2ccc(C)cc2)c(=O)c1Cl |  | 15.1 µM (active)
51 | Cc1cccc(C(=O)Nc2ccc(-c3nc4ncccc4o3)cc2C)c1 | -1.32 | 
52 | COc1ccc(CCC(C)N2CCc3ccccc3C2)cc1 (stereo not drawn) | -0.635 | 
53 | O=C(N/N=C/c1ccc([N+](=O)[O-])cc1)c1c[nH]c2ccccc12 | -17.6 | 
